# Rows were chosen to be rich in hits. Some 7.5% of all compounds tested hit in one or more screens of this group.
# ELG1 genotoxic: qHTS screen for small molecules that induce genotoxicity in human embryonic kidney (HEK293T) cells expressing luciferase-tagged ELG1; HEK293T ELG1-luciferase reporter, luminescence, 16 h; Potency, µM (top dose mostly 46 µM), usual class: activators; 1.3% of 330,000 active; also: nearly all actives have a fitted effect of over 60% in size
#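 Cells (2,000/well) expressing the ELG1-luciferase fusion are dosed by pin tool and kept 16 hr at 37 °C, 5% CO2. Signal comes from ONE-Glo luciferase reagent after 30 min at room temperature.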
# NPC1 prom act: qHTS Assay for NPC1 Promoter Activators; Huh7 NPC1 promoter luciferase reporter, 24 h; Potency, µM (highest dose often 9.22 µM), hits mostly activators; 2.4% of 320,000 active; also: nearly all actives have a fitted effect of over 60% in size
#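 NPC1 promoter–luciferase Huh7 cells; 24 h compound; luminescence.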
# Luc counter: Counterscreen for Luciferase (Kinase-Glo TM) Inhibition; Luciferin 4-monooxygenase (Photuris pensylvanica), Q27757; Kinase-Glo luciferase, ATP luminescence, 8 min; Potency, µM (series often up to 38.3 µM), hits mostly inhibitors; 0.28% of 200,000 active; also: nearly all actives have a fitted effect of over 60% in size
#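 Inhibition of Kinase-Glo luciferase light generation was assessed at 10 uM ATP in pH 7.2 imidazole buffer, with luminescence measured after eight minutes at ambient temperature.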
# Rab9 prom act: qHTS Assay for Rab9 Promoter Activators; Huh7 Rab9 promoter-luciferase reporter, luminescence, 24 h; Potency, µM (top dose mostly 9.22 µM), most hits filed as activators; 2.8% of 320,000 active; AID 485297, 2010; also: nearly all actives have a fitted effect of over 60% in size
#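 Huh7 cells stably carrying Rab9 promoter–luciferase reporter, plated 1500 cells/well, compound added after 2 h and incubated 24 h at 37 °C; luciferase luminescence then read after 10 min with detection reagent.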
# SMN2 splice up: qHTS Assay for Enhancers of SMN2 Splice Variant Expression | Potency, µM (doses to about 46.1 µM), actives largely listed as activators | HEK293 SMN2-luciferase splicing reporter, luminescence, 30-36 h | 2.8% of 210,000 active; also: nearly all actives have a fitted effect of over 55% in size
#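 qHTS luciferase splicing reporter: luminescence rises when SMN2 exon 7 is included in transfected HEK293 cells. Compound exposure lasted 30-36 h at 37C, with 4.5 mM final sodium butyrate as control, followed by a ONE-Glo read.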
# FLuc counter: qHTS profiling assay for firefly luciferase inhibitor/activator using purifed enzyme and Km concentrations of substrates (counterscreen for miR-21 project); purified FLuc, Km substrates, luminescence inhibition; Luciferin 4-monooxygenase (Photinus pyralis), P08659; Potency, µM (top dose mostly 57.5 µM), actives largely listed as inhibitors; AID 588342, 2011; 6.9% of 360,000 active; also: nearly all actives have a fitted effect of over 55% in size
# Target sequence (P08659 whole entry, looked up): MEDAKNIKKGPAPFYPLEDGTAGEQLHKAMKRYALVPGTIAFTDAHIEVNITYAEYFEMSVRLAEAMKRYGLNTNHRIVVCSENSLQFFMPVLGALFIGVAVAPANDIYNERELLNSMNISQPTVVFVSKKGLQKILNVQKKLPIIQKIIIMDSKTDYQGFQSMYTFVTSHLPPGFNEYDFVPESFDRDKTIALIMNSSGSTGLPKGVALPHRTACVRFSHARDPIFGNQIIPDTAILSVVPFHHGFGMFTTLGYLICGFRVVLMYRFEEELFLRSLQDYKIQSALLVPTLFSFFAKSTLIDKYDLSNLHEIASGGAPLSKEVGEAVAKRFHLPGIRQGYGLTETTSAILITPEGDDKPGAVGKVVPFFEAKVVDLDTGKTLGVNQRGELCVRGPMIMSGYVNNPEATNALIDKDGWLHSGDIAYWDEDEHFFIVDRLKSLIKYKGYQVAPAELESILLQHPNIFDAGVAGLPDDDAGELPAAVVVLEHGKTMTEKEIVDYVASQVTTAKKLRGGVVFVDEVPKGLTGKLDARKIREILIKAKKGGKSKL
#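 Biochemical qHTS of compounds, final roughly 60 µM downward over six points, against 10 nM purified firefly luciferase using Km concentrations of substrates (10 uM D-luciferin, 10 uM ATP) in Tris acetate pH 7.5 buffer; luminescence output.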
# A number is an active result; 0 = inactive; ? = inconclusive; - = not tested or not shown; ! = not confirmed by another sample; [ ] = dose if it differs, or a comment. Calls follow the shape of the dose curve; as a rule, active = well fitted curve in the direction sought with a large enough effect; inconclusive = small, poorly fitted or top-dose-only effect, or another doubt; inactive = no such curve, though single readings can be large; an effect the other way counts as inactive or inconclusive.
SMILES,ELG1 genotoxic,NPC1 prom act,Luc counter,Rab9 prom act,SMN2 splice up,FLuc counter
C=CCn1c(-c2sc3nc(C)cc(C)c3c2N)n[nH]c1=S,0,0,-,0,-,?
Cc1ccc(-c2noc(/C=C/c3ccccc3)n2)cc1,0,?,0,?,?,9.5µM
Cc1cc(C(=O)COc2ccc3ccc(=O)oc3c2)c(C)n1Cc1cccs1,0,0,0,0,0,?
O=C(NCc1ccco1)c1cc(-c2cccnc2)nc2ccccc12,0,0,0,0,0,0
Cc1ccsc1C(=O)OCC(=O)N1CCc2ccccc2C1,?,2.8µM,0,0.79µM,25µM,8.5µM
COc1ccc(C2NC(=O)N(C)C3=C2C(=O)N(c2cccc(C(=O)O)c2)C3)cc1 (stereo unspecified),-,-,-,-,0,0
COc1ccc(C(=O)NCC(c2ccco2)S(=O)(=O)c2cccs2)cc1 (stereo unspecified),-,-,-,-,-,0
CCOc1ccc(NC(=O)CCc2c(C)nc3cc(-c4ccccc4OC)nn3c2C)cc1,-,-,-,-,0,0
Cc1cc(N/N=C/c2ccccc2)nc(NCc2ccccc2)n1,0,0,0,0,0,6µM
COc1ccc(C(=O)Nc2ccc3[nH]ncc3c2)cc1,8.2µM,0.89µM,-,2.8µM,-,1.9µM
O=C(NCc1ccccn1)c1cc(-c2ccc(Cl)cc2)nc2ccccc12,0,0,0,0,0,5.4µM
O=C(Nc1ccccc1)Nc1ccc(Br)cc1F,0,?,0,?,12.6µM,?
O=C1OCCN/C1=C\C(=O)c1ccc(Cl)cc1,0,0,-,0,-,24µM
Cc1[nH]c2ccccc2c1/C=N/NC(=O)CCC(=O)NCc1ccccc1,0,0,0,0,-,0
O=C(Nc1ccccc1N1CCOCC1)c1cc2ccccc2o1,0,?,-,0,-,9.5µM
COc1ccc(C(C#N)=C2C=CC(=NO)C=C2)cc1,0,0,-,0,-,17µM
O=C(NCCc1ccccn1)c1cc(-c2ccccc2Cl)nc2ccccc12,0,0,0,0,0,0
C/C(=N\Nc1ccc(C(=O)O)cc1)c1ccc(S(=O)(=O)NCc2ccco2)cc1,0,0,-,?,-,16.9µM
Nc1c(C(=O)Nc2ccccc2F)sc2nc3c(cc12)CCCCCC3,-,-,-,-,0,0
C=CCOc1ccc(-c2n[nH]c(=S)o2)cc1,0,0,0,0,-,23.9µM
Cc1cc(C(=O)C(C)OC(=O)c2ccc(NC(=O)CC#N)cc2)c(C)n1-c1ccccc1 (stereo unspecified),0,0,-,0,-,16.9µM
CCC(NC(=O)c1cc(COc2ccc(Cl)cc2OC)on1)c1ccncc1 (stereo unspecified),?,3.5µM,-,4µM,-,4.8µM
Cc1ccc(C)c(NC(=O)Cn2cc(C(=O)C3CCCCC3)c3ccccc32)c1,-,-,-,-,0,0
O=C(NC1=NCCS1)c1cccc(NC(=O)c2ccco2)c1,0,0,0,0,0,?
Cc1cc(Cl)c2oc(C(=O)N3CCN(c4cccc(C)n4)CC3)c(C)c2c1,?,3.5µM,-,?,-,15µM
SMILES,ELG1 genotoxic,NPC1 prom act,Luc counter,Rab9 prom act,SMN2 splice up,FLuc counter
COc1ccc(-c2ccc(SCC(=O)Nc3cccc(C(C)=O)c3)nn2)cc1OC,0,0,0,0,-,6.01µM
CCOc1ccc(-c2nnc(-c3ccc(OC)cc3)o2)cc1,0,0,0,0,0,?
CC1CN(C(=O)Nc2ccc3snnc3c2)c2ccccc21 (stereo unspecified),?,0,0,0,?,19µM
CCCNC(=O)c1cc2cc([N+](=O)[O-])ccc2s1,0,0,0,0,0,0
O=C(COc1ccccc1)NNC1=NS(=O)(=O)c2ccccc21,0,0,0,0,0,24µM
COc1ccc(-c2cc3c(=O)n(CC(=O)N4CCN(C)CC4)ncn3n2)cc1,?,?,-,5.01µM,-,2.39µM
O=c1c2ccccc2sc2ccc(Cl)cc12,0,0,0,0,0,?
Cn1c(=O)n(-c2ccc(F)c(Cl)c2)c(=O)c2sc3ccccc3c21,-,-,-,-,0,0
CCOC(=O)c1[nH]c(C)c(CCC(=O)Nc2ccc(Br)c(C)c2)c1C,-,-,-,-,-,0
CC(=O)Nc1cccc(C)c1,0,0,-,0,0,0
Cc1ccc(O)c(C=Nc2cc(C)ccc2O)c1,0,0,0,0,0,0
COc1ccccc1NC(=O)COC(=O)c1ccc(S(=O)(=O)NCc2ccco2)cc1,0,0,0,0,0,12µM
NS(=O)(=O)c1ccc(CCNC(=O)COC(=O)C2CCN(c3ccc(C(F)(F)F)cn3)CC2)cc1,?,0,-,0,-,0
CC(C)(C)c1ccc(C(=O)NC(Cc2c[nH]c3ccccc23)C(=O)OCC(=O)c2ccc(Cl)cc2)cc1 (stereo unspecified),-,-,-,-,-,0
Cc1ccc(C)c(Cn2c3ccccc3c3cnn(CC(=O)NCC(C)c4ccccc4)c(=O)c32)c1 (stereo unspecified),-,-,-,-,0,0
Cc1ccc(-c2cc(C(=O)NCc3ccccn3)c3ccccc3n2)cc1C,0,0,0,0,13µM,1.5µM
CCn1cc(-c2cc(C(=O)O)c3ccccc3n2)c(C)n1,0,0,0,0,0,9.5µM
COc1ccc(Br)cc1[C@H]1[C@@H]2C=CCC[C@@]2(C)C(=O)N1Cc1ccccc1,0,0,-,0,-,0
O=C(Nc1ccc(-c2nc3ccccc3s2)c(O)c1)C1=COCCO1,16µM,0.5µM,0,0.71µM,2.2µM,0.48µM
CC(NC(=O)c1ccc(C23CC4CC(CC(C4)C2)C3)cc1)C(=O)O (stereo unspecified),0,0,0,0,0,19µM
N/N=C(/Cc1nc2ccccc2[nH]1)c1ccc([N+](=O)[O-])cc1,0,0,0,0,?,12µM
COc1cc(/C=C2\SC(=S)N(C(C(=O)O)c3ccccc3)C2=O)ccc1O (stereo unspecified),0,0,-,0,-,19µM
CCOc1ccccc1OCCCOc1ccc(C)cc1Cl,0,0,-,?,-,11µM
COC(=O)C1C(=O)C=C(Nc2ccc(F)cc2F)CC1c1ccccc1 (stereo unspecified),0,0,0,0,0[1.84 µM],0
CCOc1cc2[nH]c(=O)n(CCC(=O)N3CCN(c4cccc(Cl)c4)CC3)c(=O)c2cc1OCC,-,-,-,-,-,0
CNC(=O)c1cc2cccc(OC)c2oc1=O,0,0,0,0,0,0
N/C(=N\OC(=O)c1ccccc1)c1ccccn1,?,1.78µM,1.41µM,1µM,-,0.269µM
COc1cccc(C(=O)NC2CCCC2)c1,0,0,0,0,0,0
